Laboratory results from PubChem BioAssay AID687016 (The Scripps Research Institute Molecular Screening Center, 2013).
About 2,800 (0.76%) of roughly 370,000 compounds were called active. No stated cut-off is given here; in the data, active means inhibition above about 21%; inactive means the rest. Only a selection was taken, and actives are over-represented in it overall.

molecular target: E3 ubiquitin-protein ligase UHRF1 (Homo sapiens) (UniProt Q96T88); test: UHRF1 methylated DNA binding inhibitors, primary screen, counter-screen for MBD2 inhibitor project, biochemical, TR-FRET, human UHRF1, single concentration (AID 687016); settings: UHRF1 binding to methylated oligo, at 4.4 µM, active compounds read high;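 further: UHRF1 SRA domain binding a hemimethylated CpG hairpin DNA probe; 0% = median of test compound wells and 100% = reference inhibitor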
Sequence (Q96T88 whole entry, looked up, the tested form may be a part): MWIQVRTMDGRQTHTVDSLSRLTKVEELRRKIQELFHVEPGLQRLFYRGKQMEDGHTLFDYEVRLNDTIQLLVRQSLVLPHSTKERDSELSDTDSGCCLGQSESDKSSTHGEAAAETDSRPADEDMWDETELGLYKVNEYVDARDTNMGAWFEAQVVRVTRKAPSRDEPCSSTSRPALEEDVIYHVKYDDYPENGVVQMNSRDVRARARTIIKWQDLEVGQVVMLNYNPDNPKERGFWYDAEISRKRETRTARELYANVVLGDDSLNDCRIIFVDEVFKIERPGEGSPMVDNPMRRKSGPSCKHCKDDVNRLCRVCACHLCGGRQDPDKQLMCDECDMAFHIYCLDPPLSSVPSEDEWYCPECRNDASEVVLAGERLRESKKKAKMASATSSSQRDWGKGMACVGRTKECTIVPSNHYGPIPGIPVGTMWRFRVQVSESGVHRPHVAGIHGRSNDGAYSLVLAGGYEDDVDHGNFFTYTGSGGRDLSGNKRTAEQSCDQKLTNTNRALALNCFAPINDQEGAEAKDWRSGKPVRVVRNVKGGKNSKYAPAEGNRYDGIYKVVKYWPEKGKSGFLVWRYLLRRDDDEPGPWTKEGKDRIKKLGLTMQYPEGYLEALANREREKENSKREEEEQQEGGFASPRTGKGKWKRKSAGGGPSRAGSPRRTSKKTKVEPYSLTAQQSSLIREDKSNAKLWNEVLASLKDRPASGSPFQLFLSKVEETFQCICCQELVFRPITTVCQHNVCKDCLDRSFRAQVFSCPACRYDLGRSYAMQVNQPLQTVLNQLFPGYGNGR

Structure (SMILES)	inhibition
CSc1nnc(SCc2nc3sc(C(=O)O)c(C)c3c(=O)[nH]2)s1	32.3% (active)
CCCCCC(=O)Nc1ccc(-c2cn3cccnc3n2)cc1	23.5% (active)
O=S(=O)(Cc1ccccc1)c1nc2ccccc2n1Cc1ccccn1	0.93% (inactive)
O=S1(=O)c2c(cccc2N2CC[C@H](O)C2)O[C@@H]2CCN1C2	1.23% (inactive)
COC(=O)c1ccc2nc(C3CCCCC3)c(Cc3cccc(F)c3)n2c1	27.9% (active)
CC(=O)Nc1nonc1-c1nc2ccccc2n1Cc1ccccn1	54.5% (active)
Cc1cc(C)n2ncc(C(=O)Nc3ccc4c(c3)OCCO4)c2n1	-6.73% (inactive)
O=C(Nc1ccc(N2CCN(C(=O)c3cccs3)CC2)cc1)c1cccnc1Cl	-0.07% (inactive)
CN1[C@H](Cc2ccccc2)COc2cccc(N3CCSCC3)c2S1(=O)=O	6.46% (inactive)
COc1ccc(NC(=O)CN(C)C(=O)c2cc(C)oc2C)cc1	0.64% (inactive)
O=C(CN1CCCCCC1)Nc1c(Cl)cc(Cl)cc1Cl	-0.79% (inactive)
CCOc1ccccc1NC(=O)C12CC3CC(C1)CC(c1ccc(C)cc1)(C3)C2	2.15% (inactive)
CCN(CC)Cc1nc2sc(C)c(C)c2c(=O)[nH]1	2.13% (inactive)
C=CCN(Cc1ccc2c(c1)OCO2)C(C#CC1CC1)C(C)(C)C (stereo unspecified)	1.41% (inactive)
Nc1[nH]c(/C=C2/CCCCC2n2[nH]c(=O)n(-c3ccccc3)c2=O)c(Cc2ccccc2)[n+]1Cc1ccccc1 (stereo unspecified)	15.8% (inactive)
Cc1ccccc1NC(=O)Cn1c(=O)n(CC2CCCO2)c(=O)c2ccccc21 (stereo unspecified)	-0.24% (inactive)
COc1ccc(Cn2c(=O)cc(C)[nH]c2=S)cc1	48.1% (active)
O=C1CCC2(CCC(c3ccc(Cl)cc3)CC2)N1CCO (stereo unspecified)	-1.17% (inactive)
O=C1OC(NC(=O)c2ccccc2)C(N2CCOCC2)=C1Cl (stereo unspecified)	0.02% (inactive)
C=CCN1C(=O)[C@@H](CC(=O)NCC2CCCCC2)[C@]2(C(=O)OC)CCCCC=C12	-2.02% (inactive)
Cc1cc(C(=O)NN=C/C=C/c2ccco2)n[nH]1	5.21% (inactive)
CCCCNC(=O)C[C@@H]1C(=O)N(CCc2ccc(Cl)cc2)C2=CCCC[C@]21C(=O)OCC	-3.97% (inactive)
COC(=O)[C@@]12CCCCC3=C1N(CCC3)C(=O)[C@H]2CC(=O)NCc1cccc2ccccc12	-1.21% (inactive)
O=C(OCC(=O)N1CCN(c2ccccc2)CC1)c1ccc([N+](=O)[O-])s1	-3.28% (inactive)
COc1cccc(/C=C2\CC3(OC(C)=O)CCCN2C3)c1 (stereo unspecified)	-1.67% (inactive)
C=C1C(C(C)C)N(C)C2=NC(c3ccccc3)CC(=O)N12 (stereo unspecified)	-0.97% (inactive)

Structure (SMILES)	inhibition
O=C(CSc1nnc(-c2ccccc2)n1Cc1ccco1)Nc1ccccc1-c1ccccc1	-1.14% (inactive)
FC(F)(F)c1ccccc1Cc1c(-c2ccccc2)nc2c3ccccc3ccn12	14.2% (inactive)
CCCN(CCC)C(=S)Nc1cc(C(=O)OC)ccc1C(=O)OC	20.9% (active)
COc1cc2[nH]c(=S)n(CCN3CCCCC3C)c(=O)c2cc1OC (stereo unspecified)	8.11% (inactive)
Cc1ccccc1NC(=O)CN1C(=O)N/C(=C\c2cccn2-c2cccc(C(=O)O)c2)C1=O	74.8% (active)
COc1ccc(N2CCN(CCNS(=O)(=O)c3ccc([N+](=O)[O-])cc3)CC2)cc1	-0.84% (inactive)
COc1cccc(CN(C)C(=O)CC[C@H]2O[C@@H](n3cnc4c(NC(=O)c5ccccc5)ncnc43)[C@H](O)[C@@H]2O)c1	0.17% (inactive)
Cc1ccnc(-n2sc3ccccc3c2=O)n1	21.5% (active)
O=S1(=O)c2ccc(Br)cc2OC[C@H](Cc2ccccc2)N1Cc1cn(Cc2ccccc2)nn1	1.7% (inactive)
COC(=O)C1CN(CC(C)C)CCS(=O)(=O)N1Cc1ccc(C)cc1 (stereo unspecified)	1.11% (inactive)
Cc1c(NC(=O)c2c([N+](=O)[O-])cnn2C)c(=O)n(-c2ccccc2)n1C	-1.94% (inactive)
COc1cccc(Cn2cc(COC(=O)Nc3ccc(F)cc3)nn2)c1	0.48% (inactive)
CN(CCc1ccccc1)C(=O)Cn1nc(-c2ccccc2)ccc1=O	1.78% (inactive)
N[C@@H](Cc1ccccc1)C(=O)N1CCC[C@@H]1C(=O)N1CCC2CCN(S(=O)(=O)c3ccccc3)CC21 (stereo partly specified)	1.24% (inactive)
O=C(Cn1cnc2ccccc21)N/N=C/c1ccco1	-2.46% (inactive)
Cc1cc(C)cc(NC(=O)N2CCC(N(C)CCC(C)C)CC2)c1	0.51% (inactive)
CC(C)(C)C1C/C(=C/c2ccco2)C(=O)/C(=C/c2ccco2)C1 (stereo unspecified)	99.5% (active)
COC(=O)C[C@@H]1CC[C@H]2[C@@H](COc3ccc(NS(=O)(=O)CC(F)(F)F)cc3C(=O)N2C)O1	1.54% (inactive)
COc1ccc(-n2c(SCC(=O)Nc3ccccc3-c3ccccc3)nnc2-c2cccnc2)cc1	1.25% (inactive)
C#CCCN([C@H](C(=O)OC)C(C)C)S(=O)(=O)c1ccc(F)cc1Br	-0.78% (inactive)
COC(=O)[C@]12C[C@H](CC(=O)N3CCOCC3)C(=O)N(Cc3ccc(Cl)cc3Cl)C1=C[C@H](COCc1ccccc1)O[C@@H]2C	0.29% (inactive)
CC1(C)Cc2c(C#N)c(SCc3nc4ccccc4[nH]3)nc(N3CCOCC3)c2CO1	25.8% (active)
Cc1c(C(C)c2ccccc2O)[nH]c2ccccc12 (stereo unspecified)	-2.42% (inactive)
COC(=O)C1CN(Cc2ccc(F)cc2)CCS(=O)(=O)N1Cc1ccc(Cl)cc1 (stereo unspecified)	2.67% (inactive)
O=C(Cn1ncc2c3ccccc3n(Cc3ccccc3)c2c1=O)NCCCN1CCOCC1	0.46% (inactive)
